Experimental data from PubChem BioAssay (EPA / NIEHS).
The source made the active and inactive calls. The calls were made as follows: active = hit-call score of the fitted dose curve at least 0.9, where 1 is the maximum; inactive = score below 0.9.

Each compound was assayed on Intercellular Adhesion Molecule 1 (ICAM1), ICAM1 (gene 3383) (assay: BSK_KF3CT_ICAM1: BioMAP Diversity Plus: KF3CT Assay for Intercellular Adhesion Molecule 1 (ICAM1) Biomarker Activity (AID 2283067)). Conditions: primary human keratinocytes with fibroblasts; actives raise or lower the signal.
Protocol: BSK_KF3CT is a cell-based, multiplexed-readout assay that uses keratinocytes and foreskin fibroblasts, a human skin primary cell co-culture, with measurements taken at 24 hours after chemical dosing in a 96-well plate.BSK_KF3CT_ICAM1 is an assay component measured in the BSK_KF3CT assay. It measures ICAM-1 antibody related to regulation of gene expression using ELISA technology.Data from the assay component BSK_KF3CT_ICAM1 was analyzed into 1 assay endpoint. This assay endpoint, BSK_KF3CT_ICAM1, was analyzed with bidirectional fitting relative to DMSO as the negative control and baseline of activity. Using a type of binding reporter, gain or loss-of-signal activity can be used to understand changes in the signaling as they relate to the gene ICAM1. Furthermore, this assay endpoint can be referred to as a primary readout, because this assay has produced multiple assay endpoints where this one serves a signaling function. To generalize the intended target to other relatable targets, this assay endpoint is annotated to the cell adhesion molecules intended target family, where the subfamily is Immunoglobulin CAM.
The levels of cell surface (or secreted, indicated by the prefix "s") biomarker endpoints were measured by ELISA. Overt cytotoxicity to cells in confluent adherent cultures (all systems other than the BT system) was assessed by measuring total protein levels using sulforhodamine B (SRB) staining in parallel cultures at the time of biomarker measurements, indicated as SRB endpoints. For proliferation assays for adherent cell types, individual cell types are cultured at sub-confluence and relative cell numbers quantified by SRB staining at time points optimized for each system (48 h: 3C and CASM3C systems; 72 h: BT and HDF3CGF systems; 96 h: SAg system). SRB was performed by staining cells with 0.1% SRB after fixation with 10% TCA and reading wells at 560 nm.Viability and proliferation of PBMC (T cells) was quantified by Alamar Blue reduction for the SAg and BT systems. For PBMC viability (referred to as PBMC Cytotoxicity within the assay endpoint names), cells were plated (75,000/well in a 96-well plate) and then chemical samples added for 1 h before addition of activators, SEB and TSST-1 (20 ng/mL final concentration each). Cells were incubated for 90 h. Then, Alamar Blue (20 uL/well) (Invitrogen, Cat DAL1100) was added for 6 h, and the plates were read with a fluorescence microplate reader at 546/580 nm (excitation/emission). For PBMC proliferation, cells were plated and activated as above but incubated for only 16 h prior to addition of Alamar Blue. Plates were read after 6 h.

**Q.** How did the outcome turn out when `O=C1OC(=O)C2C3C=CC(C3)C12` (stereo not given) was run?
**A.** inactive

**Q.** How did the outcome turn out when `CC(C)CCCCCCOC(=O)c1ccc(C(=O)OCCCCCCC(C)C)c(C(=O)OCCCCCCC(C)C)c1` was run?
**A.** inactive

**Q.** Which outcome does the source give for `O=P(OC(CCl)CCl)(OC(CCl)CCl)OC(CCl)CCl` here?
**A.** inactive

**Q.** For `Nc1cccc(N)c1`, which outcome is on record?
**A.** inactive

**Q.** For `O=C(O)c1cccc(N(Cc2cccnc2)c2ccc(OC(F)F)c(OC(F)F)c2)c1`, which outcome is on record?
**A.** inactive

**Q.** For `O=C(CCCCCCCCc1cccnc1)N1CCC(C=C(c2ccccc2)c2ccccc2)CC1`, which AC50 is on record?
**A.** 16.6 µM (active)

**Q.** Which outcome does the source give for `CC(=O)c1ccc2c(c1)[C@H](NC(=O)c1ccc(F)cc1)[C@@H](O)C(C)(C)O2` here?
**A.** inactive

**Q.** For `Nc1nc2ncc(CNc3ccc(C(=O)N[C@@H](CCC(=O)O)C(=O)O)cc3)nc2c(=O)[nH]1`, which outcome is on record?
**A.** inactive

**Q.** For `CCCN(C1CCN(C(=O)C2CCNCC2)CC1)[C@@H]1CCc2ccc(OC)cc2C1`, which outcome is on record?
**A.** inactive

**Q.** `CCCCCCCCCCCCCCCO` was tested. Which outcome did it give?
**A.** inactive

**Q.** For `CC(C)CC(C)(O)C#CC(C)(O)CC(C)C` (stereo not given), which outcome is on record?
**A.** inactive

**Q.** How did the outcome turn out when `COCCOc1cc2cc(C(=O)NC3CCN(C(C)C)CC3)n(CC(=O)Nc3ccc(Cl)cn3)c2cn1` was run?
**A.** inactive

**Q.** How did the outcome turn out when `CC[C@H]1CC[C@H](NCc2cc3c(cc2OC)[C@H]2C[C@H]2C(=O)N3C)[C@H](c2ccccc2)N1` was run?
**A.** inactive

**Q.** Which outcome does the source give for `CC(C)c1cccc(C(C)C)c1N1C(=O)c2ccc(O)cc2C1=O` here?
**A.** inactive

**Q.** For `CC1=CC(=O)CC(C)(C)C1`, which outcome is on record?
**A.** inactive

**Q.** For `CCN(C(=O)c1cc(C)cc(OC[C@H](C)Nc2ccncc2)c1)C(C)C`, which outcome is on record?
**A.** inactive

**Q.** `C=CC(=C)CCC=C(C)C` was tested. Which outcome did it give?
**A.** inactive

**Q.** Which outcome does the source give for `CCCC(=O)OCC` here?
**A.** inactive

**Q.** With `CCOCCO` as the compound, how does the outcome read?
**A.** inactive

**Q.** For `CCOCCOCCOCCO`, which outcome is on record?
**A.** inactive

**Q.** `CC(C)=CCCC(C)CCO` (stereo not given) was tested. Which outcome did it give?
**A.** inactive

**Q.** With `COCCOCCOCCOC` as the compound, how does the outcome read?
**A.** inactive

**Q.** `O=C(OC[C@H]1O[C@@H](OC(=O)c2cc(O)c(O)c(OC(=O)c3cc(O)c(O)c(O)c3)c2)[C@H](OC(=O)c2cc(O)c(O)c(OC(=O)c3cc(O)c(O)c(O)c3)c2)[C@@H](OC(=O)c2cc(O)c(O)c(OC(=O)c3cc(O)c(O)c(O)c3)c2)[C@@H]1OC(=O)c1cc(O)c(O)c(OC(=O)c2cc(O)c(O)c(O)c2)c1)c1cc(O)c(O)c(OC(=O)c2cc(O)c(O)c(O)c2)c1` was tested. Which AC50 did it give?
**A.** 4.39 µM (active)

**Q.** With `CC(C)(O)c1coc(S(=O)(=O)NC(=O)Nc2c3c(cc4c2CCC4)CCC3)c1` as the compound, how does the outcome read?
**A.** inactive

**Q.** How did the outcome turn out when `CC(C)=CCC/C(C)=C/CO` was run?
**A.** inactive

**Q.** Which outcome does the source give for `Fc1ccccc1[C@@H](F)COC1CCC(Nc2ncnc3[nH]ncc23)CC1` (stereo not given in full) here?
**A.** inactive

**Q.** `CCCCC(CC)COC(=O)c1ccc(C(=O)OCC(CC)CCCC)cc1` (stereo not given) was tested. Which outcome did it give?
**A.** inactive

**Q.** `Cn1c(=O)cc(Oc2ccc(F)cc2F)c2cnc(NCC(C)(C)O)nc21` was tested. Which outcome did it give?
**A.** inactive

**Q.** `O=C1CCC(N2C(=O)c3ccccc3C2=O)C(=O)N1` (stereo not given) was tested. Which outcome did it give?
**A.** inactive

**Q.** With `COC(=O)c1ccccc1O` as the compound, how does the outcome read?
**A.** inactive

**Q.** With `COC(=O)CC(=O)OC` as the compound, how does the outcome read?
**A.** inactive

**Q.** How did the outcome turn out when `Cc1c(-c2cccnc2)c2ccccc2n1CCCCC(=O)O` was run?
**A.** inactive

**Q.** With `Cc1[nH]cnc1C[C@H]1CCc2c(C)c3ccccc3n2C1=O` as the compound, how does the outcome read?
**A.** inactive

**Q.** How did the outcome turn out when `CC(C)CCO` was run?
**A.** inactive

**Q.** For `NC(=O)NO`, which outcome is on record?
**A.** inactive

**Q.** For `CC(=O)OC[C@H]1O[C@@](COC(C)=O)(O[C@H]2O[C@H](COC(C)=O)[C@@H](OC(C)=O)[C@H](OC(C)=O)[C@H]2OC(C)=O)[C@@H](OC(C)=O)[C@@H]1OC(C)=O`, which outcome is on record?
**A.** inactive

**Q.** `Cc1ccc(O)cc1` was tested. Which outcome did it give?
**A.** inactive

**Q.** For `CCCCCCCCCCCCc1ccccc1`, which outcome is on record?
**A.** inactive

**Q.** How did the outcome turn out when `Cc1ccc(N)cc1O` was run?
**A.** inactive

**Q.** `O=C(O)CCN(C1(C(=O)NO)CCCC1)S(=O)(=O)c1ccc(Oc2ccc(F)cc2)cc1` was tested. Which outcome did it give?
**A.** inactive
